Sampled rows, rich in hits. Any-hit rate of the full collection: about 9.3%.
FLuc modulator – qHTS profiling assay for firefly luciferase inhibitor/activator using purifed enzyme and Km concentrations of substrates (counterscreen for miR-21 project). Luciferin 4-monooxygenase (Photinus pyralis), P08659. purified FLuc, Km substrates, luminescence inhibition. Potency, µM (highest dose often 57.5 µM), without a hit: top-dose activity change, negative = inhibition, usual class: inhibitors. hit rate 6.9% among 360,000. AID 588342, 2011;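 note: plate controls were vehicle for no effect and reference inhibitor for full effect; nearly all actives have a fitted effect of over 55% in size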
Target sequence (P08659 whole entry, looked up): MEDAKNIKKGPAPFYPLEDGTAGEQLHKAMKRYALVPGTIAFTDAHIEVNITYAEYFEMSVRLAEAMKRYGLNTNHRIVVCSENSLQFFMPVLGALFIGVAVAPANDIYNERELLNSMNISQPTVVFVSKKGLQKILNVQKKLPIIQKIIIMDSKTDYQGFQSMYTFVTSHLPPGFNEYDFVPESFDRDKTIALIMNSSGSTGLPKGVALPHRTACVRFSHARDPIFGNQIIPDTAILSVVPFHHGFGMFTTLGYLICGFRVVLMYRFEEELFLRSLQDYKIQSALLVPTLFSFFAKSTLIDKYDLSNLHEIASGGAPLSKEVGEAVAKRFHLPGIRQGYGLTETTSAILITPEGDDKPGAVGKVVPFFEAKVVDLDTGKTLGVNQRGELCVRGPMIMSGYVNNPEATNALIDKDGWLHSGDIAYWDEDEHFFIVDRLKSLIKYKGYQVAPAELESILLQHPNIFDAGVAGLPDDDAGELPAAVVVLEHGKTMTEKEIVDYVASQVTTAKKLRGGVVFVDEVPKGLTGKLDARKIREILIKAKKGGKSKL
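Purified P. pyralis luciferase (10nM final) with 10uM D-luciferin and 10uM ATP (Km levels) in 50mM Tris acetate pH 7.5, 10mM Mg acetate, 0.01% Tween-20, 0.05% BSA; qHTS 6-point titration, ~60 µM downward; luminescence read.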
ELG1 genotoxic – qHTS screen for small molecules that induce genotoxicity in human embryonic kidney (HEK293T) cells expressing luciferase-tagged ELG1; hit rate 1.3% among 330,000; HEK293T ELG1-luciferase reporter, luminescence, 16 h; AID 504466, 2011; Potency, µM (doses to about 46 µM), for inactives: at the highest dose activity change, positive = activation, actives largely listed as activators; note: % of control where 0% means no effect; nearly all actives have a fitted effect of over 60% in size
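Reporter readout depends on ELG1 protein level, which increases with genetic stress. After 16 hr compound exposure at 37 °C, luciferase activity was quantified using ONE-Glo.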
Rab9 prom act – qHTS Assay for Rab9 Promoter Activators; Huh7 Rab9 promoter-luciferase reporter, luminescence, 24 h; Potency, µM (titrated, usually from 9.22 µM), for the others: top-dose activation, negative = inhibition, most hits filed as activators; hit rate 2.8% among 320,000; AID 485297, 2010; note: % of control where 0% means no effect; nearly all actives have a fitted effect of over 60% in size
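Huh7 cells stably carrying a Rab9 promoter-luciferase reporter, 1500 cells per well in OP-MEM I with 10% FBS, treated with compound 24 hours at 37C. Luciferase activity read by luminescence after 10 minutes with Amplite reagent.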
ELG1 DNA repair – qHTS screen for small molecules that inhibit ELG1-dependent DNA repair in human embryonic kidney (HEK293T) cells expressing luciferase-tagged ELG1. HEK293T ELG1-luciferase reporter, luminescence, 16 h; DNA damage induced by 5-fluorouridine. Potency, µM (highest dose often 46.1 µM), inactives show at the top dose activity change, negative = inhibition, usual class: inhibitors. AID 504467, 2011. hit rate 2.3% among 330,000; note: % is set by controls: 0 for no effect and ±100 for the full control effect; nearly all actives have a fitted effect of over 55% in size
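Overnight (16 hr) co-exposure of 2,000 cells/well to 5-fluorouridine and compound at 37 °C preceded detection. Luciferase was quantified via ONE-Glo luminescence; loss of signal denotes inhibition.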
SMN2 splice up – qHTS Assay for Enhancers of SMN2 Splice Variant Expression; hit rate 2.8% among 210,000; Potency, µM (highest dose often 46.1 µM), for the others: at the top dose activity change, positive = activation, actives largely listed as activators; HEK293 SMN2-luciferase splicing reporter, luminescence, 30-36 h; note: % of control where 0% means no effect; nearly all actives have a fitted effect of over 55% in size
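HEK293 cells carry an SMN2 […]–luciferase reporter in which exon 7 inclusion puts luciferase in frame. Cells were plated 10-12 h before compound addition, then incubated 30-36 h at 37C. ONE-Glo luminescence was read; sodium butyrate at 4.5 mM final served as control.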
NPC1 promoter act – qHTS Assay for NPC1 Promoter Activators. Huh7 NPC1 promoter luciferase reporter, 24 h. Potency, µM (top dose mostly 9.22 µM), inactives show at the top dose activation, hits mostly activators. hit rate 2.4% among 320,000; note: % of control where 0% means no effect; nearly all actives have a fitted effect of over 60% in size
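Quantitative HTS used a cell-based reporter: Huh7 cells stably bearing the NPC1 promoter upstream of luciferase were treated with compounds for 24 h, and promoter activation was read as luminescence.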
* = called active by the depositor; ? = inconclusive; / = no result shown; [ ] = another dose, or the depositor's remark. Calls come from the whole dose curve; as a rule, active = well fitted curve in the direction sought with a large enough effect; inconclusive = small, poorly fitted or top-dose-only effect, or another doubt; inactive = no such curve, though single readings can be large; an effect the other way counts as inactive or inconclusive. Potency is the fitted concentration of half-maximal effect.

SMILES	FLuc modulator	ELG1 genotoxic	Rab9 prom act	ELG1 DNA repair	SMN2 splice up	NPC1 promoter act
O=C(CCS(=O)(=O)c1ccccc1)Nc1nc2cc3c(cc2s1)OCCO3	7.57µM*	?	18.8%	?	/	18.0%
COc1cc(/C=C/c2noc(-c3ccccc3O)n2)cc(OC)c1OC	0.5%	10.1%	26.5%	?	12.7%	21.8%
O=C(c1ccccc1)N1CCN(Cc2ccc3c(c2)OCO3)CC1	-0.9%	-1.2%	-4.9%	-16.8%	/	2.1%
Cc1ccc(N2Cc3ccccc3C2=S)cc1	4.78µM*	-9.5%	2.51µM*	?	11.2µM*	2.82µM*
CCOC(=O)c1ccc(CSc2nnc(N)s2)cc1	16.9µM*	23.1µM*	?	?	?	?
NC(=O)c1ccc(OCC2CCCO2)cc1 (stereo unspecified)	-3.3%	1.7%	2.3%	12.5%	/	-1.2%
Cc1ccc(/C=C/c2ccc3cccc(O)c3n2)s1	2.69µM*	20.6µM*	3.16µM*	?	/	3.98µM*
O=C(CCc1ccccc1)N/N=C/c1cccc(O)c1	?	7.3%	5.2%	-8.9%	/	-2.0%
CC1=NC(=O)C(N=Nc2cccc(C(=O)O)c2)N1c1ccccc1 (stereo unspecified)	0.426µM*	?	1.26µM*	?	0.501µM*	?
CCOC(=O)c1ccc(Nc2ncnc3nc[nH]c23)cc1	?	?	?	?	10µM*	?
c1ccc(CSc2nnc(NC3=NCCCCC3)s2)cc1	16.9µM*	?	3.98µM*	0.0%	15.1%	?
N#Cc1c(-n2ncnc2-c2ccc(Br)cc2)sc2c1CCCCC2	1.2µM*	/	/	/	5.6%	/
COc1cccc(C(=O)Nc2cnc(NC(=O)c3ccco3)cc2C)c1	?	17.3%	0.9%	27.4%	18.3%	3.1%
CCc1ccc(C(=O)Nc2cccc(-c3nc4cc(C(C)C)ccc4o3)c2)cc1	2.69µM*	/	/	/	-5.1%	/
Cc1ccc(NCCC(=O)c2cccs2)cc1C	3.38µM*	?	?	?	?	9.3%
O=C(Nc1cccc(S(=O)(=O)N2CCCCC2)c1)c1ccc(S(=O)(=O)C(F)F)cc1	-0.7%	-6.6%	15.4%	20.6µM*	-81.8%	-10.4%
Cn1c(N2CCN(c3ccccn3)CC2)nc2c1c(=O)n(Cc1ccc(Cl)cc1)c(=O)n2C	-0.7%	-23.6%	-12.4%	16.4µM*	-56.5%	-2.0%
O=c1c2ccccc2nnn1COc1cccc2ccccc12	16.9µM*	13.5%	3.98µM*	?	17.9%	?
CSc1ccc(/C=C/c2nc3ccccc3n2S(=O)(=O)c2cccc(Cl)c2)cc1	0.0757µM*	/	/	/	?	/
Cc1nn(C)c(C)c1NC(=O)CCCSc1nc(-c2ccco2)cc(C(F)(F)F)n1	-1.4%	-9.5%	-8.1%	25.9µM*	-43.0%	-5.3%
CC(C)(C)C(=O)C1C(=O)c2ccccc2C1=O	/	/	/	/	-5.2%	/
CCc1ccc(-c2nc(CS(=O)CC(=O)NC3CCCCCC3)c(C)o2)cc1 (stereo unspecified)	?	0.8%	5.1%	2.8%	/	2.3%
O=C(N/C(=C/c1ccccc1)C(=O)N1CCCCC1)c1ccccc1	7.57µM*	18.3µM*	2.82µM*	?	/	3.55µM*
O=C(NCc1ccccc1)c1ccc(OCC2CCCO2)cc1 (stereo unspecified)	?	-0.2%	-1.8%	?	2.0%	1.9%
CN1CCN(c2ccc(NC(=O)c3ccccc3Br)cc2)CC1	?	14.6µM*	?	?	?	?
SMILES	FLuc modulator	ELG1 genotoxic	Rab9 prom act	ELG1 DNA repair	SMN2 splice up	NPC1 promoter act
COc1cccc(Nc2nc(-c3sc(N)nc3C)cs2)c1	13.5µM*	?	?	?	?	24.9%
COc1ccc(/C=N/NC(=O)c2nonc2C)cc1	1.9µM*	?	?	?	?	18.3%
COc1ccc2c(c1OC)C(=O)N(c1cccc(C)c1)C2	1.51µM*	2.06µM*	1.41µM*	?	14.1µM*	1.41µM*
O=C(N/N=C/c1cc(Br)cc([N+](=O)[O-])c1O)c1ccc(NC(=O)c2ccc(F)cc2)cc1	-11.4%	23.6%	0.5%	13µM*	/	0.4%
N#CCSc1nnc(-c2sc3ccccc3c2Cl)o1	16.9µM*	2.0%	12.2%	?	-23.2%	0.9%
C/C(=N\Nc1ccc(F)cc1F)c1ccc(F)cc1	?	6.2%	2.0%	3.8%	2.6%	-3.2%
COc1ccccc1CNC(=O)Cn1ncc2c(=O)oc3ccc(C)cc3c21	-0.1%	/	/	/	-9.7%	/
Cc1ccc(S(=O)(=O)c2nnn3c2nc(NC(C)C)c2sccc23)cc1	-1.5%	/	/	/	/	/
O=C(COc1ccccc1)Nc1nc2c(s1)CCCC2	13.5µM*	?	?	?	/	?
COc1ccc(OC)c(N(C(=O)c2ccco2)C(C(=O)NC2CCCC2)c2cc(OC)c(OC)c(OC)c2)c1 (stereo unspecified)	3.0%	0.0%	-3.4%	-0.1%	/	1.2%
Cc1sc(NC(=S)NC(=O)c2ccc(C(C)(C)C)cc2)c(C#N)c1C	-11.4%	-0.4%	-1.7%	?	?	-4.3%
Cc1nc(-c2ccc(C(F)(F)F)cc2)sc1C(=O)NN	?	6.4%	29.3%	?	/	?
CCN(CC(=O)NCc1ccc(F)cc1)C(=O)CN1CCN(c2ccc(OC)cc2)CC1	1.2%	-4.3%	1.9%	-13.8%	/	-1.0%
COc1ccc(N/C=C\C(=O)c2ccc3ccccc3c2)cc1	?	16.8%	2.82µM*	?	/	2µM*
CN(c1ccc(C(=O)N2CCN(Cc3ccc4c(c3)OCO4)CC2)cc1)S(=O)(=O)c1ccccc1	2.3%	-16.3%	-17.4%	23.1µM*	-68.7%	-3.3%
CC(=O)c1sc(NC(=O)c2ccc(Br)o2)nc1C	19µM*	16.4µM*	26.5%[1.84 µM]	?	/	?
O=C(c1cn(Cc2ccccc2)nc1-c1cccnc1)N1CCN(Cc2ccccc2)CC1	-0.2%	2.0%	-7.9%	-8.9%	/	-3.5%
